# Measured values: the supplement of paper PMC9135407
# Where a name gives a salt, the structure may show the parent alone. Screen size: about 5,800 compounds; about 620 (11%) showed activity. Only a selection was taken, and actives are over-represented in it overall. A number with no mark means an inactive call.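 Rule for the calls: active = score above a cut-off or among the top three wells of a plate; in these data no inactive exceeds 0.85.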
# Test system: primary human hepatic stellate cells (donor 1)
# Experiment: scaled lipid accumulation score (0 = DMSO-like, 1 = nortriptyline-like); higher = stronger HSC inactivation (lipid re-accumulation), active = hit call of the paper
# Conditions: 48 h
# Description: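 Primary lipid accumulation screen in primary human hepatic stellate cell myofibroblasts (donor 1, passage 8) in 384-well plates. 100 nL of library compound was pin-transferred into 30 µL medium in duplicate, and cells were treated for 48 h. The 'Scaled' score combines distance from plate baseline, toxicity and reproducibility penalties, and is normalised to nortriptyline (positive) and DMSO (negative) controls on each plate. A hit is defined as scaled >0.85 or among the top 3 wells per plate.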
# [1] = library stock concentration: 10 mM
# [2] = library stock concentration: 1 mM
# [3] = library stock concentration: 400 uM
# [4] = library stock concentration: 3.33 mM
# [5] = library stock concentration: 80 uM
# [6] = library stock concentration: 2 mM
compound,measurement,setting,value
Nc1c2c(nc3ccccc13)CCCC2 [Tacrine hydrochloride],scaled lipid accumulation score,[1],0.064
Nc1c2c(nc3ccccc13)CCCC2O (stereo not drawn) [Hydroxytacrine maleate],scaled lipid accumulation score,library stock concentration: 9.3 mM,≤ -0.006
same,scaled lipid accumulation score,[1],0.056
Cl.Cl.c1ccc2c(NCCCCCCCNc3c4c(nc5ccccc35)CCCC4)c3c(nc2c1)CCCC3 [bis(7)-Tacrine],scaled lipid accumulation score,[2],1.11 (active)
"Nc1c2c(nc3ccccc13)CCCC2 [9-Amino-1,2,3,4-tetrahydroacridine hydrochloride]",scaled lipid accumulation score,[1],0.401
Nc1c2c(nc3ccccc13)CCCC2 [Tacrine (hydrochloride)],scaled lipid accumulation score,[2],0.026
Nc1c2c(nc3ccccc13)CCCC2,scaled lipid accumulation score,library stock concentration: 9.7 mM,0.039
"CCCCCC(=O)CC[C@H]1C=CC(=O)[C@@H]1C/C=C\CCCC(=O)O [13,14-dihydro-15-keto Prostaglandin A2]",scaled lipid accumulation score,[2],≤ 0
CCCCC[C@H](O)/C=C/[C@H]1C2CC(CO2)[C@@H]1C/C=C/CCCC(=O)O (stereo partly drawn),scaled lipid accumulation score,[2],≤ 0
CCCCC[C@](C)(O)/C=C/[C@@H]1[C@@H](C/C=C\CCCC(=O)O)[C@@H](O)C[C@H]1O [15(S)-15-methyl Prostaglandin F2.alpha.],scaled lipid accumulation score,[2],≤ 0
"CCCCC/C=C\C/C=C\CC1OC1C/C=C\CCCC(=O)O (stereo not drawn) [8,9-Epoxyeicosatrienoic acid]",scaled lipid accumulation score,library stock concentration: 100 uM,≤ -0.021
"CNC(=O)c1cc(Oc2ccc(NC(=O)Nc3ccc(Cl)c(C(F)(F)F)c3)cc2)ccn1 [Sorafenib (Nexavar, BAY43-9006) (10 mM)]",scaled lipid accumulation score,[1],1.21 (active)
"CNC(=O)c1cc(Oc2ccc(NC(=O)Nc3ccc(Cl)c(C(F)(F)F)c3)cc2)ccn1 [Sorafenib  (Nexavar, BAY43-9006) (0.4 mM)]",scaled lipid accumulation score,[3],0.021
CNC(=O)c1cc(Oc2ccc(NC(=O)Nc3ccc(Cl)c(C(F)(F)F)c3)cc2)ccn1 [Sorafenib],scaled lipid accumulation score,[4],≤ 0
same,scaled lipid accumulation score,[1],≤ 0
CNC(=O)c1cc(Oc2ccc(NC(=O)Nc3ccc(Cl)c(C(F)(F)F)c3)cc2)ccn1,scaled lipid accumulation score,[5],0.04
same,scaled lipid accumulation score,[3],0.075
same,scaled lipid accumulation score,[6],≤ 0
same,scaled lipid accumulation score,[1],0.672
CNC(=O)c1cc(Oc2ccc(NC(=O)Nc3ccc(Cl)c(C(F)(F)F)c3)c(F)c2)ccn1 [Regorafenib],scaled lipid accumulation score,[5],≤ -0.016
same,scaled lipid accumulation score,[3],0.033
same,scaled lipid accumulation score,[6],≤ -0.016
same,scaled lipid accumulation score,[1],≤ -0.016
CNC(=O)c1cc(Oc2ccc(NC(=O)Nc3ccc(Cl)c(C(F)(F)F)c3)c(F)c2)ccn1 [Regorafenib (BAY 73-4506)],scaled lipid accumulation score,[4],≤ 0
same,scaled lipid accumulation score,[1],≤ 0
CNC(=O)c1cc(Oc2ccc(NC(=O)Nc3ccc(Cl)c(C(F)(F)F)c3)cc2)ccn1 [Sorafenib Tosylate],scaled lipid accumulation score,[4],0.005
same,scaled lipid accumulation score,[1],≤ 0
"CNC(=O)c1cc(Oc2ccc(NC(=O)Nc3ccc(Cl)c(C(F)(F)F)c3)cc2)ccn1 [Sorafenib  (Nexavar, BAY43-9006) (2 mM)]",scaled lipid accumulation score,[6],0.299
CC1(C(=O)O)NCCc2cc(O)c(O)cc21 (stereo not drawn) [Salsolinol-1-carboxylic acid],scaled lipid accumulation score,[1],0.05
NC/C=C/C(=O)O [(E)-4-amino-2-butenoic acid],scaled lipid accumulation score,[1],≤ 0
CN(C)C(=O)Nc1cccc(-c2ccc(N(C)C)cc2)c1 [Atglistatin],scaled lipid accumulation score,[4],0.012
same,scaled lipid accumulation score,[1],0.076
CCn1cc(-c2ccnc3[nH]c(-c4cccc(CN(C)C)c4)cc23)c(-c2ccc(NC(=O)N(C)C)cc2)n1 [listing 1 of 2 here],scaled lipid accumulation score,[5],≤ 0
same,scaled lipid accumulation score,[3],≤ 0
same,scaled lipid accumulation score,[6],0.222
CCn1cc(-c2ccnc3[nH]c(-c4cccc(CN(C)C)c4)cc23)c(-c2ccc(NC(=O)N(C)C)cc2)n1 [listing 2 of 2 here],scaled lipid accumulation score,[1],0.863 (active)
NCCNCCNCCN [Trientine hydrochloride],scaled lipid accumulation score,library stock concentration: 9.1 mM,≤ 0
CC(=O)Oc1ccc2c(c1)CC[C@@H]1[C@@H]2CC[C@]2(C)[C@@H](OC(C)=O)CC[C@@H]12 [Estradiol diacetate],scaled lipid accumulation score,[1],≤ 0
N#C[C@@H]1C[C@@H]2C[C@@H]2N1C(=O)[C@@H](N)C12CC3CC(CC(O)(C3)C1)C2 [Saxagliptin],scaled lipid accumulation score,[4],≤ 0
same,scaled lipid accumulation score,[1],≤ 0
N#C[C@@H]1C[C@@H]2C[C@@H]2N1C(=O)[C@@H](N)C12CC3CC(CC(O)(C3)C1)C2,scaled lipid accumulation score,[1],≤ 0
O=C(O)CCC/C=C\C[C@H]1C(=O)C[C@@H](O)[C@@H]1/C=C/[C@@H](O)Cc1ccccc1 [16-phenyl tetranor Prostaglandin E2],scaled lipid accumulation score,[2],≤ 0
CCCCn1c(=O)c2[nH]c(C34CC5CC(CC3C5)C4)nc2n(CCCO)c1=O,scaled lipid accumulation score,[1],≤ -0.001
CN1CCN2c3ncccc3Cc3ccccc3C2C1 (stereo not drawn) [Mirtazepine],scaled lipid accumulation score,[1],0.053
CN1CCN2c3ccccc3Cc3ccccc3C2C1 (stereo not drawn) [Mianserin hcl],scaled lipid accumulation score,library stock concentration: 7.6 mM,0.348
CN1CCN2c3ccccc3Cc3ccccc3C2C1 (stereo not drawn) [Mianserine hydrochloride],scaled lipid accumulation score,,0.681
CN1CCN2c3ccccc3Cc3ccccc3C2C1 (stereo not drawn) [Mianserin hydrochloride],scaled lipid accumulation score,library stock concentration: 6.6 mM,0.236
same,scaled lipid accumulation score,[1],0.398
